Screening results (PubChem)
D2 PAM-1 = positively modulates the human D2 dopamine receptor allosterically. HEK293 T-REx D2, calcium flux, EC20 dopamine potentiation. potentiation, % at 10 µM. 340,000 compounds, 0.34% hits;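 active = potentiation over 3 SD above the plate norm, cut at about 30% in these data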
Target sequence (P14416 whole entry, looked up): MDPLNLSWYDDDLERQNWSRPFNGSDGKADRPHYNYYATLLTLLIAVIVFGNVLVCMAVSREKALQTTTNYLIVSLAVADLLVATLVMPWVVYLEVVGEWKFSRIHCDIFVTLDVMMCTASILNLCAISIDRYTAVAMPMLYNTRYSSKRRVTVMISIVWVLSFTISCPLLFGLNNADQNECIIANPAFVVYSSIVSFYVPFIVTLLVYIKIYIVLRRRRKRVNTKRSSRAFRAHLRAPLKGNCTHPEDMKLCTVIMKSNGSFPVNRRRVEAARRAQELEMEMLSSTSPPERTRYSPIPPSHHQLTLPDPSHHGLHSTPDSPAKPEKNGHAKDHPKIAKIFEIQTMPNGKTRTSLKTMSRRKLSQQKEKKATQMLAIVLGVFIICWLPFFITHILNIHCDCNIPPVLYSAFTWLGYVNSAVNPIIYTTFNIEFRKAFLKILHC
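Using a no-wash calcium dye in inducible, force-coupled HEK293 Trex cells expressing D2, we tracked fluorescence each second for 180 s after compound, then for 180 s after EC20 dopamine to detect augmented signalling.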
D2 ag-1 = D2 dopamine receptor (human) agonism; P14416; HEK293 T-REx D2 cells, calcium flux agonist mode; activation, % at 2 µM; 340,000 compounds, 0.53% hits;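 active = activation over 3 SD above normal in the single-dose calcium agonist read, cut at about 30% in these data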
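In this primary screen, compounds producing a positive calcium signal within 180 s of addition to tetracycline-induced, force-coupled HEK293 Trex D2 cells are flagged; cells are dye-loaded with a no-wash calcium kit beforehand.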
D2 PAM-2 = human D2 receptor positive allosteric modulation; DiscoveRx D2 beta-arrestin cells, luminescence, 90 min; 100% = 57 uM dopamine signal; P14416; 360,000 compounds, 0.23% hits; AID 624464; potentiation, % (test concentration not listed); in the data active = potentiation above about 50%; inconclusive = mostly about 30% to 49%
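PathHunter D2 cells, attached overnight at 37 deg C, received compound in DMSO plus dopamine at EC20 (50 nM final) for 90 min at 37 deg C. Beta-arrestin recruitment was read as luminescence after 1 h with detection reagent at ambient temperature.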
D2 antag = D2 dopamine receptor (human) antagonism; AID 485344; HEK293 TREx D2 cells, calcium flux, dopamine EC80; 340,000 compounds, 2% hits; inhibition, % at 10 µM; P14416; in the data active = inhibition above about 30%; inactive = below that, where a call was filed
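Calcium mobilization kinetics were recorded at 1 s intervals in tetracycline-induced HEK293 T-REx D2 cells, first for 180 s after compound addition and then 180 s after EC80 dopamine.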
D2 ag-2 = human D2 receptor agonism in beta-arrestin assay. P14416. DiscoveRx PathHunter D2 beta-arrestin, luminescence, 90 min; 100% = 57 uM dopamine signal. activation, % (concentration not given with the values). 360,000 compounds, 0.084% hits; in the data active = activation above about 40%; inconclusive = between about 15% and that limit
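DiscoveRx PathHunter D2 beta-arrestin cells (2,100/well) attached overnight, then compound-stimulated 90 min at 37 C in HBSS/10 mM HEPES/0.1% Tween-20 buffer; beta-galactosidase complementation read by luminescence after 1 h at ambient temperature. Dopamine 57 uM final (EC100) as control.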
A number is an active result; n = inactive; u = inconclusive; x = no result given. An excerpt weighted towards active compounds, which were near 2.4% of everything screened.

SMILES	D2 PAM-1	D2 ag-1	D2 PAM-2	D2 antag	D2 ag-2
Cc1ccc(CN=c2c([N+](=O)[O-])nn(-c3ccc4c(c3)OCCO4)n2O)cc1	n	n	134.9	n	u
COc1ccc(C(=O)N2CCN(C3CCC(c4ccccc4)CC3)CC2)cc1OC (stereo not drawn)	n	n	n	n	n
COc1ccc2c(CNCc3ccccc3OC)c(C(=O)O)n(Cc3ccc(F)cc3Cl)c2c1	n	n	x	x	x
CCOCCCNC(=O)Cn1nc(CC)n2c(cc3c(OC)cccc32)c1=O	n	n	x	x	x
CCCCn1c(=O)c2c(nc3n2CCCN3Cc2ccccc2)n(C)c1=O	n	n	n	34.2	n
CCCCCCCC/C=C\CCCCCCCC(=O)NCCO	n	n	n	n	n
Cc1ccccc1N=Cc1cc2c(cc1O)OC(N)=C(C#N)C2c1ccccc1 (stereo not drawn)	n	n	n	33.1	n
O=C(COC(=O)c1ccc(Cl)c(S(=O)(=O)N2CCCCC2)c1)NCC1CCCCC1	n	n	n	44	n
COc1ccc(C2Nc3ccc(Br)cc3C(c3ccccc3)N2CC(=O)O)cc1 (stereo not drawn)	n	n	n	61	n
Cc1cccc2cc(C#N)c(SCC(=O)N3CC(=O)Nc4ccccc43)nc12	n	n	n	34	n
CCOC(=O)c1cccc(Nc2ncnc3ccccc23)c1	34	n	n	n	n
Cc1ccccc1C(=O)NC(CC(C)C)C(=O)NN1C(=O)c2ccccc2C1=O (stereo not drawn)	n	n	n	30.5	n
COc1ccc(CNc2nc3ccccc3n2CCN2CCCCC2)c(OC)c1	n	n	n	n	n
COc1ccc(-n2nnnc2-c2cccc(OC)c2)cc1	n	n	n	36	n
O=C1CC(c2ccccc2)CN1C(=O)c1cccnc1 (stereo not drawn)	n	n	n	n	n
O=C(CSCc1ccc(Cl)cc1)NN=C1CCCC1	n	n	n	n	n
COc1ccc(C2N3CC4(C)CN2CC(c2ccccc2)(C3)C4=O)cc1 (stereo not drawn)	n	n	x	x	x
CCCCn1c(CNC(=O)C23CC4CC(CC(C4)C2)C3)nnc1SCC(=O)Nc1nnc(C)s1	n	n	n	n	n
COc1ccc(C23CC4CC(CC(C4)C2)C3)cc1C(=O)NCCN(C)C	n	n	n	33	n
Cc1ccc(NS(=O)(=O)c2cc(Br)cnc2N)cc1C	n	n	n	n	n
O=C1c2cccc(Cl)c2C(=O)N1c1ccccn1	x	x	n	x	n
COc1ccc(NC(=O)C2CCC(=O)N2S(=O)(=O)c2ccc(C)cc2)cc1Cl (stereo not drawn)	n	n	n	33.6	n
COc1ccc(CNCC(O)COc2cccc3c2OC(C)(C)C3)cc1 (stereo not drawn)	n	n	n	44	n
CCOC(=O)c1ccc(CN(Cc2ccccc2C)S(=O)(=O)c2ccc(C(C)(C)C)cc2)cc1	n	n	x	x	x
COc1ccc(C)cc1NC(=O)COCc1cc(-c2ccc(F)cc2)on1	n	n	x	x	x
SMILES	D2 PAM-1	D2 ag-1	D2 PAM-2	D2 antag	D2 ag-2
COc1ccc(N2CCN(C(=O)COC(=O)c3ccc(CSC)o3)CC2)cc1	n	n	n	n	n
COc1cc([C@H]2[C@@H]3CCCC[C@]3(O)CCN2Cc2ccccc2F)ccc1O	n	n	n	n	n
COc1ccc(CC(C)N2CCN(c3cccc(C(F)(F)F)c3)CC2)cc1OC (stereo not drawn)	n	n	n	74.3	n
O=C(CCC1CCCCC1)Nc1ccc(C(=O)c2ccncc2)cc1	n	n	n	47.7	n
CCOC(=O)N1CCC(NC(=O)c2oc3c(C)c(C)ccc3c2C)CC1	x	x	n	x	n
COc1ccc(CN2CCCC(C(=O)Nc3cccc(-n4cccn4)c3)C2)cc1 (stereo not drawn)	n	n	n	79	n
Cc1ccccc1NC(=O)Nc1nnc(CC(=O)NCc2ccccc2)s1	n	n	n	31	n
OC(CN1CCOCC1)CN1CCOCC1	n	n	n	n	n
O=C(CSCc1ccc([N+](=O)[O-])cc1)NN=C1CCCCCC1	35	n	n	n	n
Cc1ccccc1/C(N)=N/OC(=O)c1cccs1	x	x	139	x	u
O=C(Nc1nc2c(F)cccc2s1)c1ccc([N+](=O)[O-])o1	n	n	n	33	n
NC(=O)c1cccc([N+](=O)[O-])c1	n	n	n	n	n
S=c1[nH]c(-c2ccccc2)cn1/N=C/c1ccc(Br)cc1	n	n	n	36.5	n
CCOC(=O)c1ccc(NC(=O)CC2C(=O)N(c3ccccc3)C(=O)N2Cc2ccc(C)cc2)cc1 (stereo not drawn)	n	n	x	x	x
COc1ccccc1/C=C/CN1CCCC(CO)(CCc2ccccc2)C1 (stereo not drawn)	n	n	n	71	n
COc1ccccc1NC(=O)Nc1ccc(N2CCOCC2)cc1	n	n	n	n	n
CCOC(=O)c1ccc(CN2C(=O)c3ccccc3S2(=O)=O)cc1	n	n	n	n	n
CC1CCN(S(=O)(=O)c2cc(C(=O)NC3(C)CCS(=O)(=O)C3)ccc2Br)CC1 (stereo not drawn)	n	n	n	30.5	n
COc1cccc(-c2oc3ccc(C)cc3c(=O)c2O)c1	n	n	x	x	x
O=C(c1cc2ccccc2o1)N1CCOCC1	n	n	n	n	n
CCOc1ccc(/C=C/C(=O)Nc2ccc3nc(N(CC)CC)cc(C)c3c2)cc1OC	n	x	x	x	x
CCOC(=O)CC1C(=O)NCCN1C(=O)c1ccc(C)cc1 (stereo not drawn)	n	n	n	n	n
O=C(NNC(=S)NCc1ccco1)c1ccc(Cl)s1	n	n	n	33	n
COC(=O)c1[nH]c2cc(OC)c(OC)cc2c1/C=N/Nc1ccccc1	n	n	n	n	u
O=C(NCc1ccccc1CN1CCCC1)c1ccc(OCc2cscn2)cc1	n	n	n	35	n
SMILES	D2 PAM-1	D2 ag-1	D2 PAM-2	D2 antag	D2 ag-2
CCCCn1c(N)c(N(CCC(C)C)C(=O)c2cccc(N3C(=O)c4ccccc4C3=O)c2)c(=O)[nH]c1=O	x	x	n	x	n
CCc1ccc(-c2nc(CS(=O)CC(=O)NCc3ccco3)c(C)o2)cc1 (stereo not drawn)	73.2	n	n	n	n
COc1ccc(C(CNC(=O)c2cccc(S(=O)(=O)N3CCCC(C)C3)c2)N(C)C)cc1 (stereo not drawn)	n	n	n	76	n
CCOC(=O)C1=CNS(=O)(=O)NC1c1ccc(C#N)cc1 (stereo not drawn)	x	x	n	x	n
Cc1ccc(-c2nn(-c3cccc(F)c3)cc2CN(Cc2nccn2C)C(C)C)o1	n	n	n	n	n
CN1CCN(C2=Cc3ccc(Cl)cc3Sc3ccc(F)cc32)CC1	n	n	n	103.1	n
CN(C)S(=O)(=O)c1cccc(C(=O)NCCNC(=O)c2cccc(S(=O)(=O)N(C)C)c2)c1	n	n	n	n	n
CN1c2ccccc2C(C)(C)C12C=Nc1c(ccc3ccccc13)O2 (stereo not drawn)	n	n	87	34	u
